# Compound activity from PubChem.
# FPR binder – human FPR ligand, with FPRL1 counter-screen; 24,000 tested, 0.74% active; FPR-expressing cells, fluorescent ligand binding, flow cytometry; AID 440; P21462; inhibition, % (test concentration not listed);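 note: 0% = buffer wells and 100% = receptor blocker peptide wells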
# FPRL1 ligand – binds the human formylpeptide receptor-like-1 FPRL1 | P25090 | inhibition, % (test concentration not listed) | FPRL1-expressing cells, fluorescent ligand binding inhibition, flow cytometry | 24,000 tested, 0.3% active;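 note: 0% = buffer alone and 100% = receptor blocker peptide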
# * hit, by the source's call. In the library only some 1% were active in any assay of this set; here they are far more common. Cut-off read from the data, not from the text of the source: active = inhibition above about 30%; inconclusive = no clear call, values can overlap the other calls; inactive = below that.
SMILES,FPR binder,FPRL1 ligand
Cc1csc(NC(=O)Cc2nn(C)c(=O)c3ccccc23)n1,-5,-6
Cc1cc(NC(=O)CSc2nc3ccccc3c(=O)n2CCCC(=O)NCc2ccco2)n[nH]1,8,-4
COc1cc(C2C(C(=O)c3ccco3)=C(O)C(=O)N2c2cc(C)on2)cc(Br)c1O (centres undefined),39*,31*
O=C(NCCC1=CCCCC1)C1CCN(S(=O)(=O)c2cccc3nsnc23)CC1,3,-1
Cc1nn2c(=O)cc(CSc3nc4ccccc4[nH]3)nc2s1,-2,-1
CCOc1ccc(OCC)c(NC(=O)C2CCCN(S(=O)(=O)c3cnc[nH]3)C2)c1 (centres undefined),6,2
O=C1CCCC(O)=C1C(C#Cc1ccccc1)C1=C(O)CCCC1=O,47*,4
COc1cccc(C2C(C(=O)c3ccco3)=C(O)C(=O)N2CCCN2CCOCC2)c1OC (centres undefined),-6,0
Cc1cc(C)cc(-n2cc3c(=O)n(C)c(=O)n(C)c3c2)c1,32*,24
